# PMC9838217, “Structure of SALL4 zinc finger domain reveals link between AT-rich DNA binding and Okihiro syndrome”
# Positions count from the first letter of the chain named.
# Target: T1, SALL4 ZFC4 WT (HT-SELEX) (Mus musculus, UniProt Q8BX22 870-940)
# T1 sequence: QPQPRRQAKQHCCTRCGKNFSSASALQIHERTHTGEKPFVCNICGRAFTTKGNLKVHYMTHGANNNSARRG
# Assay: HT-SELEX; high values mean tight binding
# Settings: protein: recombinant; vector His6-GST; dsDNA, one strand shown
# Method in brief: (§1)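 Residues 870–940 of mouse SALL4, forming zinc finger cluster 4, were expressed recombinantly, purified, and 1 µg was incubated with library DNA (1.5 µg first cycle, 200 ng later) in 100 µl of 10 mM Tris–HCl pH 7.5, 50 mM NaCl, poly(dI-dC) and DTT for 10 min at room temperature. Washed Ni2+ bead-captured complexes were PCR-amplified and reselected for up to 6 cycles in triplicate, and the products were sequenced on MiSeq and scanned for 6-mers. Binding signal is the fold change in each canonical k-mer's read fraction compared with the initial random library.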
row,Sequence,binding signal [fold-change vs cycle 0]
1,GGATCC,0.489 ± 0.0186
2,AGATGA,1.49 ± 0.0331
3,AGAGGG,0.489 ± 0.0115
4,ATACGC,0.486 ± 0.0113
5,GACACC,0.393 ± 0.0241
6,TACCTA,1.35 ± 0.0562
7,CCATCC,0.48 ± 0.0325
8,ACCGTG,0.361 ± 0.00928
9,ATGCTG,0.649 ± 0.0321
10,AATGAA,2.19 ± 0.104
11,CTCCTA,0.926 ± 0.0641
12,ACAGCA,0.623 ± 0.0211
13,ATTACA,2.21 ± 0.144
14,TAGCGA,0.54 ± 0.0286
15,CATGAG,0.884 ± 0.0345
16,AAGCTC,0.631 ± 0.0495
17,AGAGAA,1.42 ± 0.0467
18,AGGGAG,0.59 ± 0.0373
19,CTTTAC,1.34 ± 0.0196
20,AATTGT,1.82 ± 0.0686

row,Sequence,binding signal [fold-change vs cycle 0]
1,CTACAC,0.733 ± 0.0291
2,CTACTA,1.31 ± 0.0478
3,TATAAA,3.97 ± 0.451
4,CTCTGC,0.35 ± 0.0408
5,GAAGCA,0.667 ± 0.0348
6,ATCCCC,0.549 ± 0.0564
7,ACTTAA,1.95 ± 0.0715
8,AGACCA,0.701 ± 0.0172
9,TTCAAA,1.81 ± 0.113
10,GAAGGA,0.959 ± 0.0373
11,GCAAAC,0.54 ± 0.031
12,AACAAC,1.18 ± 0.0643
13,GGACAA,0.637 ± 0.0222
14,CCCAAA,0.588 ± 0.013
15,AATCCA,1.41 ± 0.0345
16,GACATC,0.75 ± 0.0336
17,AGCTAC,0.674 ± 0.0463
18,CAGAGC,0.315 ± 0.0109
19,GTATGA,1.51 ± 0.0577
20,ACGATC,0.662 ± 0.038

# Target: T2, SALL4 ZFC4 R900W (HT-SELEX) (Mus musculus, UniProt Q8BX22 870-940, R900W)
# T2 sequence: T1 sequence with R31W
# Assay: HT-SELEX; high values mean tight binding
# Settings: protein: recombinant; vector His6-GST; dsDNA, one strand shown
# Method in brief: as §1
row,Sequence,binding signal [fold-change vs cycle 0]
1,GGATCC,0.559 ± 0.0217
2,AGATGA,1.6 ± 0.074
3,AGAGGG,0.556 ± 0.0501
4,ATACGC,0.531 ± 0.0184
5,GACACC,0.461 ± 0.0351
6,TACCTA,1.48 ± 0.0891
7,CCATCC,0.541 ± 0.0313
8,ACCGTG,0.456 ± 0.013
9,ATGCTG,0.712 ± 0.0351
10,AATGAA,2.17 ± 0.105
11,CTCCTA,1.07 ± 0.0219
12,ACAGCA,0.694 ± 0.0191
13,ATTACA,2.06 ± 0.11
14,TAGCGA,0.613 ± 0.0291
15,CATGAG,0.992 ± 0.0188
16,AAGCTC,0.76 ± 0.0539
17,AGAGAA,1.64 ± 0.0726
18,AGGGAG,0.667 ± 0.0517
19,CTTTAC,1.5 ± 0.0474
20,AATTGT,1.81 ± 0.0917

row,Sequence,binding signal [fold-change vs cycle 0]
1,CTACAC,0.845 ± 0.0188
2,CTACTA,1.47 ± 0.0658
3,TATAAA,2.53 ± 0.209
4,CTCTGC,0.396 ± 0.021
5,GAAGCA,0.784 ± 0.0247
6,ATCCCC,0.604 ± 0.0359
7,ACTTAA,2.12 ± 0.103
8,AGACCA,0.823 ± 0.0201
9,TTCAAA,1.83 ± 0.0928
10,GAAGGA,1.11 ± 0.0789
11,GCAAAC,0.598 ± 0.00737
12,AACAAC,1.26 ± 0.0286
13,GGACAA,0.742 ± 0.00957
14,CCCAAA,0.653 ± 0.0116
15,AATCCA,1.44 ± 0.0422
16,GACATC,0.879 ± 0.011
17,AGCTAC,0.7802 ± 0.0018
18,CAGAGC,0.382 ± 0.0231
19,GTATGA,1.49 ± 0.0331
20,ACGATC,0.773 ± 0.0211

# Target: T3, SALL4 ZFC4 G921D (HT-SELEX) (Mus musculus, UniProt Q8BX22 870-940, G921D)
# T3 sequence: T1 sequence with G52D
# Assay: HT-SELEX; high values mean tight binding
# Settings: protein: recombinant; vector His6-GST; dsDNA, one strand shown
# Method in brief: as §1
row,Sequence,binding signal [fold-change vs cycle 0]
1,GGATCC,0.643 ± 0.0527
2,AGATGA,1.46 ± 0.104
3,AGAGGG,0.655 ± 0.0298
4,ATACGC,0.66 ± 0.0195
5,GACACC,0.593 ± 0.067
6,TACCTA,1.42 ± 0.0965
7,CCATCC,0.633 ± 0.0281
8,ACCGTG,0.547 ± 0.0682
9,ATGCTG,0.801 ± 0.0529
10,AATGAA,1.89 ± 0.135
11,CTCCTA,1.05 ± 0.0362
12,ACAGCA,0.793 ± 0.0143
13,ATTACA,1.82 ± 0.177
14,TAGCGA,0.72 ± 0.0193
15,CATGAG,1.03 ± 0.0481
16,AAGCTC,0.866 ± 0.0327
17,AGAGAA,1.46 ± 0.11
18,AGGGAG,0.737 ± 0.0368
19,CTTTAC,1.36 ± 0.0809
20,AATTGT,1.66 ± 0.114

row,Sequence,binding signal [fold-change vs cycle 0]
1,CTACAC,0.893 ± 0.0116
2,CTACTA,1.39 ± 0.0974
3,TATAAA,2.14 ± 0.302
4,CTCTGC,0.522 ± 0.0742
5,GAAGCA,0.88 ± 0.0121
6,ATCCCC,0.664 ± 0.0449
7,ACTTAA,1.85 ± 0.222
8,AGACCA,0.91 ± 0.0215
9,TTCAAA,1.66 ± 0.161
10,GAAGGA,1.08 ± 0.0796
11,GCAAAC,0.718 ± 0.0549
12,AACAAC,1.25 ± 0.0618
13,GGACAA,0.828 ± 0.043
14,CCCAAA,0.729 ± 0.0699
15,AATCCA,1.37 ± 0.0637
16,GACATC,0.967 ± 0.0135
17,AGCTAC,0.874 ± 0.026
18,CAGAGC,0.524 ± 0.0543
19,GTATGA,1.38 ± 0.0706
20,ACGATC,0.907 ± 0.0183
